Source: PubChem BioAssay AID1159580 (chemical genetic matrix, 2015)
Several values for one entry are separate records, joined by “and”; a condition that tells them apart may be missing. Equal entries are not always repeated. Out of some 5,500 compounds screened, about 2,000 (36%) were called active. About 18% were inconclusive and are not listed. No stated cut-off is given here; in the data, active means normalized growth mostly below about 0.91 (no sharp cut-off); inconclusive means no clear call, values can overlap the other calls; inactive means mostly above about 0.92. Some of the results follow.

Assay: chemical genetic growth profiling, strain panel (AID 1159580);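 further: tested at 20 µM; growth read once vehicle control cultures reached saturation at 30 °C; 1 = growth at the plate median or of vehicle wells; lower values mean less growth of the strain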
Conditions: S. cerevisiae deletion strains, growth OD

Measured: normalized growth

CN(C)CCCN1c2ccccc2Sc2ccccc21
inactive: locus YAL013W, strain DEP1, active compounds read low 0.988 and 0.967 | locus YAL021C, strain ccr4, active compounds read low 0.92 | locus YAL026C, strain drs2, active compounds read low 0.936 | locus YAL030W, strain snc1, active compounds read low 1.01 | locus YAL040C, strain CLN3, active compounds read low 0.964 | locus YBL061C, strain skt5, active compounds read low 1 | locus YBR009C, strain hhf1, active compounds read low 0.985 | locus YBR021W, strain FUR4, active compounds read low 0.961 | locus YBR023C, strain chs3, active compounds read low 1 | locus YBR171W, strain sec66, active compounds read low 0.996 | locus YBR229C, strain ROT2, active compounds read low 0.999 | locus YBR231C, strain swc5, active compounds read low 1.03 | locus YBR279W, strain paf1, active compounds read low 0.977 | locus YCL011C, strain gbp2, active compounds read low 0.996 | locus YCL016C, strain dcc1, active compounds read low 1.01 | locus YCL029C, strain bik1, active compounds read low 1.02 | locus YCL061C, strain MRC1 (second series), active compounds read low 0.983 | locus YCL061C, strain MRC1, active compounds read low 0.993 | locus YCL069W, strain vba3, active compounds read low 0.978 | locus YCR088W, strain abp1, active compounds read low 0.984 | locus YDL005C, strain med2, active compounds read low 1.03 | locus YDL035C, strain GPR1, active compounds read low 1.02 | locus YDL040C, strain nat1, active compounds read low 1 | locus YDL074C, strain BRE1, active compounds read low 1.01 | locus YDL101C, strain DUN1, active compounds read low 1.03 | locus YDL134C, strain PPH21, active compounds read low 1.01 | locus YDL185W, strain tfp1, active compounds read low 1.01 | locus YDL192W, strain arf1, active compounds read low 1.02 | locus YDR001C, strain nth1, active compounds read low 0.985 | locus YDR069C, strain doa4, active compounds read low 0.94 | locus YDR101C, strain arx1, active compounds read low 1.01 | locus YDR137W, strain rgp1, active compounds read low 1.13 | locus YDR150W, strain NUM1, active compounds read low 1.01 | locus YDR159W, strain sac3, active compounds read low 0.984 | locus YDR162C, strain NBP2, active compounds read low 1 | locus YDR195W, strain ref2 1.07 | locus YDR297W, strain sur2, active compounds read low 1.01 | locus YDR318W, strain mcm21, active compounds read low 1.02 | locus YDR334W, strain swr1, active compounds read low 0.95 | locus YDR335W, strain msn5, active compounds read low 0.994 | locus YDR363W, strain ESC2, active compounds read low 0.976 | locus YDR388W, active compounds read low 1.01 | locus YDR392W, strain spt3, active compounds read low 1.09 | locus YDR502C, strain sam2, active compounds read low 1.01 | locus YEL003W, strain gim4, active compounds read low 0.994 | locus YEL037C, strain rad23, active compounds read low 0.976 | locus YEL061C, strain CIN8 (second series), active compounds read low 0.96 | locus YEL061C, strain CIN8, active compounds read low 1 | locus YER002W, strain NOP16, active compounds read low 0.988 | locus YER015W, strain faa2, active compounds read low 0.991 | locus YER016W, strain bim1, active compounds read low 0.986 | locus YER110C, active compounds read low 1.02 | locus YER111C, strain swi4, active compounds read low 0.973 | locus YER155C, strain BEM2 (second series), active compounds read low 1.01 | locus YER155C, strain BEM2, active compounds read low 1 | locus YER167W, strain BCK2, active compounds read low 1.01 | locus YFR010W, strain ubp6, active compounds read low 0.92 | locus YGL078C, strain dbp3, active compounds read low 1.01 | locus YGL086W, strain mad1, active compounds read low 1.02 | locus YGL167C, strain pmr1, active compounds read low 0.981 | locus YGL173C, strain kem1, active compounds read low 0.981 | locus YGL227W, strain vid30, active compounds read low 0.996 | locus YGL240W, strain doc1, active compounds read low 1.04 | locus YGL248W, strain PDE1, active compounds read low 1 | locus YGL253W, strain hxk2, active compounds read low 0.994 | locus YGR078C, strain PAC10, active compounds read low 1.01 | locus YGR135W, strain pre9, active compounds read low 0.993 | locus YGR229C, strain SMI1, active compounds read low 0.971 | locus YGR252W, strain gcn5, active compounds read low 0.975 | locus YHR013C, strain ard1, active compounds read low 0.964 | locus YHR027C, strain rpn1, active compounds read low 0.989 | locus YHR030C, strain SLT2, active compounds read low 1 and 1.01 | locus YHR079C, strain IRE1 (second series), active compounds read low 1.01 | locus YHR079C, strain IRE1, active compounds read low 1.01 | locus YHR094C, strain hxt1, active compounds read low 1.01 | locus YHR129C, strain ARP1, active compounds read low 1.02 | locus YHR142W, strain chs7, active compounds read low 1.01 | locus YHR200W, strain rpn10, active compounds read low 1.02 | locus YIL066C, strain RNR3, active compounds read low 1 | locus YIL073C, strain SPO22, active compounds read low 1.02 | locus YIL125W, strain kgd1, active compounds read low 1.01 | locus YIR030C, strain dcg1, active compounds read low 1.02 | locus YJL092W, strain hpr5, active compounds read low 0.989 | locus YJL095W, strain BCK1 (second series), active compounds read low 1 | locus YJL095W, strain BCK1, active compounds read low 0.987 and 1.02 | locus YJL115W, strain asf1, active compounds read low 0.975 | locus YJL129C, strain trk1, active compounds read low 1.01 | locus YJL134W, strain LCB3, active compounds read low 1 | locus YJL154C, strain vps35, active compounds read low 0.977 | locus YJL164C, strain tpk1, active compounds read low 0.992 | locus YJL166W, strain qcr8, active compounds read low 0.995 | locus YJL168C, strain set2, active compounds read low 1.02 | locus YJL187C, strain SWE1 (second series), active compounds read low 1 | locus YJR043C, strain POL32, active compounds read low 1.02 | locus YJR066W, strain TOR1, active compounds read low 0.963
